Assay outcomes deposited in PubChem BioAssay by Broad Institute.
The list is not random: actives were taken first. Their share in the collection is about 3.2%.
DENV2 CPE rescue – inhibitors of DENV2 cytopathic effect. DENV2-infected cells, cytopathic effect rescue, plate reader. CPE inhibition, % at 9.99 µM. hit rate 1.7% among 350,000. AID 651640; in the data active = CPE inhibition above about 20%, passing the limit was not always enough; inconclusive = no clear call, values can overlap the other calls; tested in BHK-21 cells;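 note: 0% = median of neutral control wells and 100% = median of positive control wells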
INS-1E GSIS act – primary screen for activators of insulin secretion dependent on glucose, INS-1E cells, GLuc reporter luminescence | activation, % at 16.6 µM | INS-1E GLuc reporter insulin secretion, 2-3 h | hit rate 0.61% among 370,000;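 active = lowest replicate activation of at least 40%, so every replicate reaches that level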;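 note: 0% = median of neutral control wells and 100% = median of IBMX positive control wells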
CaV13 FRET inh – Primary screen for inhibitors of IQ motif and Ca2+-dependent inactivation inhibitor domain binding in CACNA1D, Förster resonance energy transfer in living cells, …. HEK cells, CFP/YFP FRET ICDI-IQ, plate reader, 10 min; percent FRET-ratio fall versus neutral wells. hit rate 0.098% among 340,000. inhibition, % at 12.3 µM;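 active = mean replicate inhibition of at least 30% and at least 1% of replicates passing that level; inconclusive = only one of the two criteria is met; inactive = neither criterion is met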;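 note: 0% = median of the neutral control wells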
ERAP1 HTS inh – inhibitors of human ERAP1 aminopeptidase; inhibition, % at 10.7 µM; Q9NZ08; recombinant ERAP1, Leu-AMC fluorescence, 60 min; hit rate 0.15% among 340,000;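 active = mean replicate inhibition of at least 30%, or all replicates individually reaching that 30% level; inactive = mean below 30% and not every replicate reaching it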;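 note: 0% = neutral control wells and 100% = L-leucinethiol positive control wells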
Target sequence (Q9NZ08 whole entry, looked up): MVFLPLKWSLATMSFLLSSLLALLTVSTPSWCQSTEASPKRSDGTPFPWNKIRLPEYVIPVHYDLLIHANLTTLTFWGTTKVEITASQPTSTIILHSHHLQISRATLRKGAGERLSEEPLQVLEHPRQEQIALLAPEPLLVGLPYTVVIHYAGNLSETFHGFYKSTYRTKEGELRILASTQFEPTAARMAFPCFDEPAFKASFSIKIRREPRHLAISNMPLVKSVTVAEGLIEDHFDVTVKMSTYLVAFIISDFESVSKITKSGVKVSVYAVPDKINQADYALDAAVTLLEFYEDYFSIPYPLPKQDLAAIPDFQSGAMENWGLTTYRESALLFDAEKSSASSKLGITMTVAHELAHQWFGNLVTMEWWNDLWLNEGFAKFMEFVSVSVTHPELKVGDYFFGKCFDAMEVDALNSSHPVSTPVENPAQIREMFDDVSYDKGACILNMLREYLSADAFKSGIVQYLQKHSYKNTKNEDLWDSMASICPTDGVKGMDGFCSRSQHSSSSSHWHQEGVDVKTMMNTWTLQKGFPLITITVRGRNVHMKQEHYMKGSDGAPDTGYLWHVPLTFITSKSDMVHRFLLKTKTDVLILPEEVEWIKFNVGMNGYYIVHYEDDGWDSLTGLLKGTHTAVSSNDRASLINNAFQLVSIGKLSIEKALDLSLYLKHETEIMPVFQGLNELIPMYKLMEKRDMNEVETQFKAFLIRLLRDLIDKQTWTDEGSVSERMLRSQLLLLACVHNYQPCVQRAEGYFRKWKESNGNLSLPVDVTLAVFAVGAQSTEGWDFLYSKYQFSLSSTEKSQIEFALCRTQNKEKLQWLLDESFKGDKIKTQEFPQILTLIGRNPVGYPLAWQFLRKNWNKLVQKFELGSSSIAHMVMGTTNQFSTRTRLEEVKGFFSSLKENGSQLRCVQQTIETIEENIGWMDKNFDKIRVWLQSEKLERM
PGC1a acetyl inh – PGC1a acetylation modulation, inhibitor mode. U2OS PGC1a acetylation, AlphaScreen anti-acetyl-lysine; with virally co-expressed GCN5 acetyltransferase. inhibition, % at 15.6 µM. hit rate 0.17% among 350,000. AID 651687;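 active = every replicate shows inhibition of at least 40%; inconclusive = mean inhibition at least 40% but some replicate below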;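 note: 0% = neutral control wells and 100% = positive control wells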
rRNA inh HTS – inhibits bacterial ribosomal RNA function over humanized ribosomes. E. coli WT GFP vs humanized-ribosome RFP mutants, fluorescence, 24 h; active compounds read low; DMSO median 0, no signal -100. GFP signal change (wild-type ribosome), % (concentration not given with the values). hit rate 1.6% among 350,000;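 active = significant combined selectivity score with lowered wild-type GFP, culture density cut under 30%, mutant RFP and density less affected; inactive = any of these conditions unmet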
Numbers without * were called inactive.

`Cc1cc(NC(=O)/C=C/c2ccc(Cl)cc2)no1` gave INS-1E GSIS act 50* and CaV13 FRET inh -6.
`CCCCCCCCN1C(=O)[C@H](CC(=O)NCCC(C)C)C[C@@]2(C(=O)OCC)CCCC=C12` gave DENV2 CPE rescue 20*, INS-1E GSIS act 23, CaV13 FRET inh -3, ERAP1 HTS inh -3 and rRNA inh HTS 18.
Screening CCN(CC)C(=O)COc1ccc2c(-c3ccc(OC)cc3)cc(=O)oc2c1 returned DENV2 CPE rescue 12, INS-1E GSIS act -19, CaV13 FRET inh -4, ERAP1 HTS inh 1 and rRNA inh HTS -22*.
CC(=O)N1CCN(C(=S)NCc2ccccc2)CC1 was read as INS-1E GSIS act 58* and CaV13 FRET inh -3.
For CCN1[C@@H]2Cn3c(ccc(C4=CCCC4)c3=O)[C@H]1[C@@H](C(=O)NC1CCCC1)[C@@H]2CO the results were DENV2 CPE rescue -5, INS-1E GSIS act 0, ERAP1 HTS inh 3, PGC1a acetyl inh -5 and rRNA inh HTS 1.
`Cc1ccc(-n2cccc2/C=C2/C(=N)N3C(=NC2=O)SN=C3S(C)(=O)=O)cc1` gave INS-1E GSIS act 12, CaV13 FRET inh -4 and PGC1a acetyl inh 7.
For Cc1ccc(NC2=C/C(=N/S(=O)(=O)c3cccs3)c3ccccc3C2=O)cc1 the results were DENV2 CPE rescue 8, CaV13 FRET inh -15 and ERAP1 HTS inh 0.
Screening O=C(Nc1ccc(F)cc1)N[C@H]1CC[C@H](CCNC(=O)c2ccccc2F)O[C@H]1CO returned DENV2 CPE rescue 1, INS-1E GSIS act 5, ERAP1 HTS inh -9, PGC1a acetyl inh 3 and rRNA inh HTS -2.
Screening CO[C@H]1CN(C)C(=O)c2ccc(NS(=O)(=O)CC(F)(F)F)cc2OC[C@H](C)NC[C@@H]1C returned DENV2 CPE rescue 10, INS-1E GSIS act -1, ERAP1 HTS inh 5, PGC1a acetyl inh 4 and rRNA inh HTS 0.
For C[C@@H]1CN([C@@H](C)CO)C(=O)c2cc(NC(=O)Cc3cn(C)c4ccccc34)ccc2O[C@H]1CN(C)C(=O)NC1CCCCC1 the results were DENV2 CPE rescue 24*, INS-1E GSIS act -19, ERAP1 HTS inh 3, PGC1a acetyl inh 3 and rRNA inh HTS -2.
`Nc1cccnc1Oc1ccccc1F` gave DENV2 CPE rescue 2, CaV13 FRET inh -13, ERAP1 HTS inh -2, PGC1a acetyl inh 10 and rRNA inh HTS 5.
For COc1ccc(C(=O)Nc2cc(C)on2)cc1 the results were CaV13 FRET inh -6 and PGC1a acetyl inh -1.
For OC(Cc1cccnc1)(c1ccccc1)c1ccccc1 the results were DENV2 CPE rescue inconclusive, INS-1E GSIS act 8, CaV13 FRET inh -7, ERAP1 HTS inh 3 and rRNA inh HTS -3.
Screening O=C(c1ccncc1)N1CC2(C1)[C@H](c1ccccc1)[C@H](CO)N2C(=O)CC1CC1 returned DENV2 CPE rescue -1, INS-1E GSIS act 14, PGC1a acetyl inh -1 and rRNA inh HTS 3.
OC[C@H]1[C@H](c2ccc(C#Cc3ccccc3F)cc2)[C@H]2CN(Cc3cncnc3)CCCCN21 was read as DENV2 CPE rescue -24, INS-1E GSIS act -8, ERAP1 HTS inh 1, PGC1a acetyl inh -19 and rRNA inh HTS -58.
CO[C@@H]1CN(C)C(=O)c2ccc(NC(=O)C3CCCC3)cc2OC[C@@H](C)N(C(C)=O)C[C@@H]1C was read as DENV2 CPE rescue 0, INS-1E GSIS act 10, ERAP1 HTS inh 0, PGC1a acetyl inh 15 and rRNA inh HTS 1.
`COc1ccc2c3c(n(C)c2c1)[C@H](CO)N(Cc1ccccc1F)CC31CN(C(C)=O)C1` gave DENV2 CPE rescue 5, INS-1E GSIS act 7, ERAP1 HTS inh -6, PGC1a acetyl inh 2 and rRNA inh HTS 1.
For CCC1NC(=O)c2ccccc2N1c1cccc(Cl)c1 (stereo not given) the results were DENV2 CPE rescue -1, INS-1E GSIS act -36, CaV13 FRET inh 0, ERAP1 HTS inh 0, PGC1a acetyl inh -15 and rRNA inh HTS -45*.
`COCC(=O)N(C)C[C@@H]1Oc2ncc(-c3ccccc3F)cc2C(=O)N([C@H](C)CO)C[C@@H]1C` gave DENV2 CPE rescue 2, INS-1E GSIS act 6, ERAP1 HTS inh -1, PGC1a acetyl inh 3 and rRNA inh HTS 3.
C[C@@H]1CN([C@@H](C)CO)C(=O)c2cc(C#Cc3cccc(F)c3)cnc2O[C@@H]1CN(C)Cc1ccccn1 was read as DENV2 CPE rescue -5, INS-1E GSIS act 1, ERAP1 HTS inh -1, PGC1a acetyl inh -6 and rRNA inh HTS 6.
For C[C@H](CO)N1C[C@H](C)[C@@H](CN(C)S(=O)(=O)c2ccc(-c3ccccc3)cc2)OCc2cnnn2CCCC1=O the results were DENV2 CPE rescue 5, INS-1E GSIS act -14, ERAP1 HTS inh 1, PGC1a acetyl inh -2 and rRNA inh HTS -7.
`COc1cccc(C#Cc2ccc3c(c2)[C@H]2[C@H](CCN2S(=O)(=O)c2ccccc2)[C@H](CO)N3)c1` gave DENV2 CPE rescue 9, INS-1E GSIS act -22, ERAP1 HTS inh 3, PGC1a acetyl inh -3 and rRNA inh HTS -3.
`COc1ccc(NC(=O)/C(Cl)=C(/Cl)S(=O)Cc2ccc(Cl)cc2)cn1` (stereo not given) gave DENV2 CPE rescue -3, INS-1E GSIS act 46*, CaV13 FRET inh -6, ERAP1 HTS inh 2, PGC1a acetyl inh 100* and rRNA inh HTS -27.
CC1CCCCN1C(=O)COC(=O)CSc1ccc(C(N)=O)cc1[N+](=O)[O-] (stereo not given) was read as DENV2 CPE rescue -1, INS-1E GSIS act 45*, CaV13 FRET inh -6, ERAP1 HTS inh -1, PGC1a acetyl inh -1 and rRNA inh HTS -12.
`CCC(C)NC(=S)N1CCN(Cc2ccc3c(c2)OCO3)CC1` (stereo not given) gave DENV2 CPE rescue -3, INS-1E GSIS act -6, CaV13 FRET inh 133*, ERAP1 HTS inh 3, PGC1a acetyl inh -6 and rRNA inh HTS 14.
`CO[C@H]1CN(C)C(=O)c2ccc(NC(=O)C3CCCC3)cc2OC[C@H](C)N(C)C[C@@H]1C` gave DENV2 CPE rescue 52*, INS-1E GSIS act -5, ERAP1 HTS inh 1 and rRNA inh HTS 0.
